Compounds without any hit were thinned out: in the full panel of roughly 83,000, 20% have a hit.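 Plates (96-well) were seeded with cells, treated with compound at one concentration, and incubated for 48 hours before percent growth was determined.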 Unmarked numbers belong to inactive results. The source made the active and inactive calls. How the source made its calls: active means growth percent below 10; inactive means the rest.

Among the data in PubChem BioAssay (NCI) are growth values, retold here.

Some test systems named below: NCI-H23 lung; NCI-H226 lung; NCI-H322M lung; HOP-62 NSCLC; NCI-H460 lung; HOP-92 NSCLC; NCI-H522 lung; A549/ATCC NSCLC; 786-0 renal; COLO 205 colon; DU-145 prostate; K-562 leukemia; MALME-3M melanoma; MDA-MB-231 breast; RXF 393 renal; SF-268 CNS; SF-295 CNS; SF-539 CNS; UACC-257 melanoma; M14 melanoma.
Holding throughout (assay): NCI-60 one-dose screen, 48 h (100 = growth as untreated, 0 = no growth, -100 = all killed)
What all share (conditions): 10 µM

In the case of `COc1cc(C2=Nc3c/c(=C\c4c(O)[nH]c5ccc(Cl)cc45)ccc3=N2)cc(OC)c1OC`, the growth with NCI-H23 lung was 2.68% (active); in the assay with NCI-H226 lung it was 55.4%; in the assay with NCI-H322M lung, 57.2%; with HOP-62 NSCLC it was -82% (active); with NCI-H460 lung it was 8.64% (active); in the assay with HOP-92 NSCLC it was -61.5% (active). For the same molecule, the growth is 24.9% with NCI-H522 lung; 56.5% in the assay with A549/ATCC NSCLC; -6.36% (active) with 786-0 renal; -41.1% (active) in the assay with COLO 205 colon; 4.46% (active) in the assay with DU-145 prostate; 17.3% with K-562 leukemia. The growth in the assay with MALME-3M melanoma was -51.8% (active); with MDA-MB-231 breast it was 2.35% (active); in the assay with RXF 393 renal it was 1.13% (active); in the assay on SF-268 CNS, -51.5% (active); in the assay on SF-295 CNS it was 83.3%; with SF-539 CNS, -52.4% (active). Besides, the growth is -77% (active) in the assay with UACC-257 melanoma and -21.6% (active) with M14 melanoma.

Take `O=C(Nc1cccc(C(F)(F)F)c1)C(Cl)Cl`: the growth in the assay on NCI-H23 lung is 94.1%; in the assay with NCI-H226 lung it was 101%; in the assay with NCI-H322M lung it was 87.5%; in the assay on HOP-62 NSCLC, 96.5%; in the assay with NCI-H460 lung, 102%; with HOP-92 NSCLC it was 81.7%. Besides, the growth is 98.2% with NCI-H522 lung; 98% with A549/ATCC NSCLC; 101% in the assay on 786-0 renal; 101% in the assay with COLO 205 colon; 98.3% in the assay on DU-145 prostate; 102% with K-562 leukemia. Besides, the growth was 94.7% in the assay with MALME-3M melanoma; 127% in the assay with MDA-MB-231 breast; 104% in the assay on RXF 393 renal; 99.4% in the assay with SF-268 CNS; 90.4% in the assay on SF-295 CNS; 93.8% in the assay on SF-539 CNS. Besides, the growth is 98% with UACC-257 melanoma and 98.8% in the assay on M14 melanoma.

Take `C/C=C\COc1cc(C)c(Cl)cc1Cl`: the growth in the assay on NCI-H23 lung is 111%; with NCI-H226 lung it was 87.5%; with NCI-H322M lung, 104%; with HOP-62 NSCLC it was 109%; in the assay with NCI-H460 lung, 103%; in the assay on HOP-92 NSCLC it was 85.5%. Further, the growth is 119% in the assay with NCI-H522 lung; 91.8% in the assay with A549/ATCC NSCLC; 108% in the assay on 786-0 renal; 107% in the assay on COLO 205 colon; 111% with DU-145 prostate; 114% in the assay with K-562 leukemia. Moreover, the growth in the assay with MALME-3M melanoma was 95.9%; with MDA-MB-231 breast, 111%; with RXF 393 renal it was 96.2%; in the assay on SF-268 CNS, 114%; with SF-295 CNS it was 99%; with SF-539 CNS, 104%. The growth was 92% in the assay with UACC-257 melanoma and 112% with M14 melanoma.

For `CCc1c(C(=O)NCc2c(O)ccc3cccc(O)c23)[nH]c(C)c1C(C)=O`, the growth in the assay with NCI-H23 lung was 23.4%; in the assay with NCI-H226 lung, 52.7%; in the assay with NCI-H322M lung, 69.5%; in the assay on HOP-62 NSCLC, 59%; in the assay on NCI-H460 lung, 43.4%; with HOP-92 NSCLC it was 32.8%. The growth is 11.4% with NCI-H522 lung; 27.3% in the assay with A549/ATCC NSCLC; 60.9% in the assay on 786-0 renal; 69.5% in the assay on COLO 205 colon; 55.1% with DU-145 prostate; 16.8% with K-562 leukemia. For the same molecule, the growth with MALME-3M melanoma is 37.4%; with MDA-MB-231 breast, 48.3%; in the assay with RXF 393 renal, 58.8%; in the assay on SF-268 CNS, 31.1%; in the assay on SF-295 CNS, 11.8%; with SF-539 CNS, 56.3%. For the same molecule, the growth was 35% in the assay on UACC-257 melanoma and 30.9% in the assay with M14 melanoma.

For `Cc1cc(C)c(C(=O)OC(C)CNC2CCCCC2)c(C)c1` (stereo not given), the growth is 94.1% in the assay with NCI-H23 lung; 99.6% with NCI-H226 lung; 95.4% with NCI-H322M lung; 85.7% in the assay with HOP-62 NSCLC; 98% with NCI-H460 lung; 51.9% with HOP-92 NSCLC. Moreover, the growth is 99.4% in the assay with NCI-H522 lung; 102% in the assay with A549/ATCC NSCLC; 93.2% with 786-0 renal; 96.8% with COLO 205 colon; 106% in the assay with DU-145 prostate; 81.2% with K-562 leukemia. The growth was 108% with MALME-3M melanoma; 102% in the assay with MDA-MB-231 breast; 105% in the assay with RXF 393 renal; 99.7% with SF-268 CNS; 97.7% with SF-295 CNS; 99.2% in the assay with SF-539 CNS. Also, the growth in the assay with UACC-257 melanoma is 97.7%; with M14 melanoma, 90.5%.

Take `CCCCCCCCCCCCc1ccc(C(=O)/C=C/C(=O)O)cc1`: the growth is 78.6% with NCI-H23 lung; 121% in the assay on NCI-H226 lung; 116% with NCI-H322M lung; 93% in the assay with HOP-62 NSCLC; 94.2% with NCI-H460 lung; 46.4% in the assay on HOP-92 NSCLC. In addition, the growth is -24.2% (active) with NCI-H522 lung; 78.4% with A549/ATCC NSCLC; -3.51% (active) with 786-0 renal; 21.6% in the assay on COLO 205 colon; 89.8% in the assay with DU-145 prostate; -5.52% (active) with K-562 leukemia. Also, the growth is 69.1% in the assay on MALME-3M melanoma; 29.4% with MDA-MB-231 breast; 80.8% in the assay with RXF 393 renal; 100% with SF-268 CNS; 80.2% with SF-295 CNS; 76.5% in the assay with SF-539 CNS. The growth in the assay with UACC-257 melanoma is 96.1%; with M14 melanoma, 62.1%.

For the molecule `O=NN(CCCl)C(=O)Nc1ccc(NC(=O)N(CCCl)N=O)cc1`, the growth is 107% in the assay on NCI-H23 lung; 96.5% with NCI-H226 lung; 112% in the assay on NCI-H322M lung; 105% with HOP-62 NSCLC; 88.7% in the assay on NCI-H460 lung; 84.8% in the assay on HOP-92 NSCLC. Moreover, the growth was 114% in the assay on NCI-H522 lung; 82.8% in the assay with A549/ATCC NSCLC; 61.3% in the assay with 786-0 renal; 105% in the assay on COLO 205 colon; 111% with DU-145 prostate; 92.6% with K-562 leukemia. Moreover, the growth in the assay with MALME-3M melanoma is 105%; with MDA-MB-231 breast, 109%; in the assay on RXF 393 renal it was 109%; with SF-268 CNS, 61.2%; in the assay on SF-295 CNS, 74%; with SF-539 CNS, 19.7%. Moreover, the values for the growth with UACC-257 melanoma and with M14 melanoma were 85.7% and 93.1%, respectively.
